Test results from PubChem BioAssay.
Calls of active or inactive are those of the source.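 Rule for the calls, unless noted: active = inhibition of the reporter signal at or above 50%; inactive = inhibition below 50%.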

Legend:
[1] = inhibitors of TNFa-induced NFkB p65 translocation, primary screen, imaging, HUVEC, MLSMR starter and 10KST1 sets (AID 438;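 active = inhibition above 20% together with a positive visual image hit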;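 note: compound added about 3h40 before a 20 min TNFalpha stimulation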;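 for inhibition: signal is the nuclear over cytoplasmic p65 intensity ratio per well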); conditions: HUVEC TNFa-induced p65 nuclear translocation; cell count: measured here: nuclei count (cytotoxicity indicator), at 2.08 µM; inhibition: at 2 µM, stronger effect = higher value, 0% TNFa-plus-vehicle, 100% no-TNFa wells
[2] = reduction of polyQ htt aggregates in cells – imaging, exon1htt(103Q)mCFP cells, high-content imaging, primary screen (AID 483;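 active = visual image review flags a hit and inhibition of aggregation exceeds 20%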;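 note: compound exposure lasted 3 days before fixation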;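 for nuclei count: percent of the per-plate median nuclei count of sample wells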); conditions: exon1htt(103Q)mCFP cell line, aggregate imaging, at 2 µM; inhibition of aggregation: stronger effect = higher value; nuclei count: measured here: cell count, toxicity
[3] = endothelial E-selectin expression blockers – imaging, HUVEC, immunofluorescence, MLSMR starter and 10KST1 sets, primary screen (AID 487;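 active = visually confirmed hit in the image check and inhibition above 20%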;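 for inhibition: signal is fraction of cell area covered by stained E-selectin grains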;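 for nuclei count: 100% = median nuclei count of all wells on the same plate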); conditions: HUVEC TNFalpha-induced E-selectin immunofluorescence imaging, at 2 µM; inhibition: stronger effect = higher value; nuclei count: measured here: cell number, toxicity
[4] = biological target: Voltage-gated potassium channel subunit beta-2 (Rattus norvegicus) (UniProt P62483); assay: inhibitors of rat Kvbeta2 reductase activity – biochemical, NADPH fluorescence, primary screen (AID 622;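 active = fluorescence slope higher than the sample average by over 3 SD, cut at about -0.22 in these data, passing the limit was not always enough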;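 note: slope of raw intensity against log time taken from 70 to 1610 s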); conditions: recombinant KvBeta, 4-cyanobenzaldehyde reduction, at 10 µM, stronger effect = higher value
Sequence of Voltage-gated potassium channel subunit beta-2 (Rattus norvegicus) (P62483 whole entry, looked up): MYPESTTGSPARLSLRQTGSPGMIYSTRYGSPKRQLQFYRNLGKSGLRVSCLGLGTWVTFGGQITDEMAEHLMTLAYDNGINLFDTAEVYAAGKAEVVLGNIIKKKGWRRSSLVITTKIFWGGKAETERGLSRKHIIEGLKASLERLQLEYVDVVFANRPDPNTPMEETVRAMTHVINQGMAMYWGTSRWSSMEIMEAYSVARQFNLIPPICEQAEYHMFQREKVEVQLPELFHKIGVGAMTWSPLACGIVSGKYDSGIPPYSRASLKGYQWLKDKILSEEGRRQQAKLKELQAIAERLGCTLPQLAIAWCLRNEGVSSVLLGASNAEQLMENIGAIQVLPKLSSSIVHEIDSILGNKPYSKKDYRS

[5] = biological target: Voltage-gated potassium channel subunit beta-2 (Rattus norvegicus) (UniProt P62483); assay: enhancers of rat Kvbeta2 NADPH turnover – biochemical, NADPH fluorescence, primary screen (AID 623;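 active = NADPH fluorescence slope more negative than the mean of all samples by about 3 SD, 99.7% confidence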;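 note: fluorescence intensity change per second fitted from 20 to 320 s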); conditions: Recombinant KvBeta, NADPH fluorescence decrease slope, 10 min; at 10 µM; stronger effect = lower value
[6] = biological target: Alpha-2C adrenergic receptor (Homo sapiens) (UniProt P18825); assay: compounds altering alpha2C-coupled GIRK flux – cell-based, HEK293 alpha2C/GIRK1/2, thallium flux, primary screen (AID 624;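 active = fluorescence slope after compound addition differing from the mean of all screened samples at 99.7% confidence, in either direction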;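 note: slope of fluorescence ratio to pre-addition baseline per second over 15 to 24 s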); conditions: thallium flux BTC fluorescence, at 10 µM, actives lie on both sides
Sequence of Alpha-2C adrenergic receptor (Homo sapiens) (P18825 whole entry, looked up): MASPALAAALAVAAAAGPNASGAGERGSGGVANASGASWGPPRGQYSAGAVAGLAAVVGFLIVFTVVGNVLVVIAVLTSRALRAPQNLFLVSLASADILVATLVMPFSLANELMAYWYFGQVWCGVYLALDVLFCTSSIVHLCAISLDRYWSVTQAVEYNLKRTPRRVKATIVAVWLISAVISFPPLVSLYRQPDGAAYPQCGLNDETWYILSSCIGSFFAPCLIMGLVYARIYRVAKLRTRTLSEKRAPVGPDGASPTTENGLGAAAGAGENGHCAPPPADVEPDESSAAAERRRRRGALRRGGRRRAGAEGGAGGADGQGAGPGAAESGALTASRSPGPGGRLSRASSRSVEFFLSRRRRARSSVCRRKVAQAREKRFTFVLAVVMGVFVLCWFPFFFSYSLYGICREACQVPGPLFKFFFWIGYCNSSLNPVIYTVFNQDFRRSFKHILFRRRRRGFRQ

[7] = blockers of RIG-like receptor reporter activation – cell-based, Sendai virus stimulus, luciferase, 10K MLSCN set, TLR/RLR signaling modifier project, primary screen (AID 602276;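 active = inhibition at or above 50% at 10 µM; inactive = inhibition below 50%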;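 note: firefly luciferase from ISG56 promoter only with Renilla not read in this screen; 0% = Sendai virus plus DMSO and 100% = medium plus DMSO without virus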); conditions: HEK293 RL24 IRF3 luciferase reporter, at 10 µM, stronger effect = higher value
[8] = TLR3 IRF3 reporter activation blockers – cell-based, poly I:C stimulus, luciferase, 10K MLSCN set, primary screen (AID 602277); conditions: HEK293-TLR3 RL24 IRF3 luciferase reporter, at 10 µM, stronger effect = higher value

Row | Structure (SMILES) | cell count [1] | inhibition [1] | inhibition of aggregation [2] | nuclei count [2] [%] | inhibition [3] | nuclei count [3] [%] | fluorescence slope [4] | NADPH fluorescence slope [5] | slope [6] | inhibition [7] | inhibition [8]
1 | COc1ccc(Cn2nnnc2C(c2ccccn2)N2CCN(c3cc(Cl)ccc3C)CC2)cc1 (centres undefined) | 669 | -8% (inactive) | 2.5% (inactive) | 112 | -18.4% (inactive) | 104 | -0.217 (inactive) | -1.3e-05 (inactive) | 0.00703 (inactive) | 21.3% (inactive) | 37.4% (inactive)
2 | Cc1ccc(SCC(=O)NCCN2C(=O)CSC2=O)c(C)c1 | 323 | 22.6% (inactive) | -4.2% (inactive) | 93.3 | -98.3% (inactive) | 115 | -0.422 (inactive) | -2.5e-05 (inactive) | 0.00367 (inactive) | 0.863% (inactive) | 35.6% (inactive)
3 | O=C(CS(=O)CC(=O)Nc1cccc2c1CCCC2)Nc1ccc(F)cc1 (centres undefined) | 210 | 2.1% (inactive) | -8.6% (inactive) | 84.1 | 26.9% (inactive) | 80.2 | -0.621 (inactive) | 1e-05 (inactive) | 0.00343 (inactive) | 12.7% (inactive) | 18.9% (inactive)
4 | CCOc1nc(OCC)nc(N2CCC(C)CC2)n1 | 499 | 9.1% (inactive) | 5.9% (inactive) | 106 | -118% (inactive) | 138 | -0.242 (inactive) | -3.2e-05 (inactive) | 0.005 (inactive) | 16.6% (inactive) | 20.5% (inactive)
5 | CC(=O)N1CCN(C(=O)COc2ccc(Br)cc2)CC1 | 518 | -6.3% (inactive) | -1.5% (inactive) | 93.7 | -21.9% (inactive) | 139 | -0.592 (inactive) | -5.6e-05 (inactive) | 0.00597 (inactive) | 5.88% (inactive) | 13.4% (inactive)
6 | Cc1cccc(NC(=O)CS(=O)(=O)c2cn(C)c3ccccc23)c1 | 628 | 2.4% (inactive) | 4.8% (inactive) | 99.7 | -12.5% (inactive) | 103 | -0.521 (inactive) | 2.1e-06 (inactive) | 0.00711 (inactive) | 7.93% (inactive) | 22.7% (inactive)
7 | COc1cc(C2CC(=O)NC3=C2C(=O)CC(C)(C)C3)ccc1O (centres undefined) | 380 | -2.2% (inactive) | 6.5% (inactive) | 101 | 2.8% (inactive) | 105 | -0.41 (inactive) | -4.2e-05 (inactive) | 0.00203 (inactive) | 1.82% (inactive) | 16.2% (inactive)
8 | CN(C)c1ccnc(NCc2ccccc2)c1C#N | 286 | 2.1% (inactive) | 19% (inactive) | 72.9 | -62% (inactive) | 112 | -0.411 (inactive) | -3.6e-05 (inactive) | 0.00526 (inactive) | -8.5% (inactive) | -26.6% (inactive)
9 | CCOC(=O)c1c(C)c(C(=O)NCCN2CCOCC2)c(C)n1C | 607 | -11.6% (inactive) | 13% (inactive) | 88.4 | 1.3% (inactive) | 103 | -0.496 (inactive) | -8.5e-05 (inactive) | 0.00563 (inactive) | 13.6% (inactive) | 22.1% (inactive)
10 | Cc1cc(C)cc(NC(=O)C2CCCN(S(=O)(=O)c3cnc[nH]3)C2)c1 (centres undefined) | 595 | 17.2% (inactive) | -39.1% (inactive) | 97.1 | -30% (inactive) | 124 | -0.523 (inactive) | 1.2e-05 (inactive) | 0.00642 (inactive) | 14.1% (inactive) | 33.8% (inactive)
11 | O=C(CCN1C(=O)COc2ccccc21)N1CCN(c2ccccn2)CC1 | 690 | -8.6% (inactive) | -0.4% (inactive) | 101 | -176% (inactive) | 132 | -0.591 (inactive) | 5.1e-07 (inactive) | 0.00618 (inactive) | 10.4% (inactive) | 14.6% (inactive)
12 | Cc1ccc(-c2nc3ncccc3o2)cc1NC(=O)c1ccco1 | 317 | 0.6% (inactive) | -1.4% (inactive) | 102 | -107% (inactive) | 102 | -0.429 (inactive) | 2.8e-06 (inactive) | 0.00563 (inactive) | -1.98% (inactive) | 14.6% (inactive)
13 | COc1ccc(OC)c2[nH]c(=O)c(CCNC(=O)C(C)C)cc12 | 629 | -21.1% (inactive) | 7.9% (inactive) | 79.4 | -27.3% (inactive) | 112 | -0.56 (inactive) | -1.8e-05 (inactive) | 0.00598 (inactive) | -3.11% (inactive) | 9.79% (inactive)
14 | CCOC(=O)CNC(=O)CSc1nc(N(C)C)nc(N2CCOCC2)n1 | 580 | 5.1% (inactive) | -7.9% (inactive) | 110 | -71.8% (inactive) | 111 | -0.517 (inactive) | -4e-05 (inactive) | 0.00497 (inactive) | 18.7% (inactive) | 26.3% (inactive)
